PubChem BioAssay
Results filed as inconclusive are left out. Active and inactive are the calls of the source. The limit is not given here; nearly all actives have AC50 up to about 30 µM.

Test: viability loss in pontine glioma line – cell-based, SU-DIPG-IV, MIPE4.0, CellTiter-Glo, qHTS, dose response (AID 1347063);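 also: compound exposure lasted 48 hours before the viability readout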
Conditions: CellTiter-Glo ATP luminescence

Row | Structure (SMILES) | outcome | AC50
1 | COc1c(O)cc2c(c1O)[C@@H]1O[C@H](CO)[C@@H](O)[C@H](O)[C@H]1OC2=O | inactive | –
2 | CCC(=O)NCC[C@@H]1CCc2ccc3c(c21)CCO3 | inactive | –
3 | C[C@@H]1[C@H](O)[C@@H](C)/C=C/C=C/C=C/C=C/C=C/C=C/C=C/[C@H](O[C@@H]2O[C@H](C)[C@@H](O)[C@H](N)[C@@H]2O)C[C@@H]2O[C@](O)(C[C@@H](O)C[C@@H](O)[C@H](O)CC[C@@H](O)C[C@@H](O)CC(=O)O[C@H]1C)C[C@H](O)[C@H]2C(=O)O | – | 6.62 µM (active)
4 | CC(C)(S)[C@@H](N)C(=O)O | inactive | –
5 | CC1(C)[C@@H](O)CC[C@]2(C)[C@H]3C(=O)C=C4[C@@H]5C[C@@](C)(C(=O)O)CC[C@]5(C)CC[C@@]4(C)[C@]3(C)CC[C@@H]12 | inactive | –
6 | CN[C@H](CC(C)C)C(=O)N[C@H]1C(=O)N[C@@H](CC(N)=O)C(=O)N[C@H]2C(=O)N[C@H]3C(=O)N[C@H](C(=O)N[C@H](C(=O)O)c4cc(O)cc(O)c4-c4cc3ccc4O)[C@H](O)c3ccc(c(Cl)c3)Oc3cc2cc(c3O[C@@H]2O[C@H](CO)[C@@H](O)[C@H](O)[C@H]2O[C@H]2C[C@](C)(N)[C@H](O)[C@H](C)O2)Oc2ccc(cc2Cl)[C@H]1O | inactive | –
7 | CC[C@@]1(O)C[C@H](O[C@H]2C[C@H](N(C)C)[C@H](O[C@H]3C[C@H](O)[C@H](O[C@H]4CCC(=O)[C@H](C)O4)[C@H](C)O3)[C@H](C)O2)c2c(cc3c(c2O)C(=O)c2c(O)cccc2C3=O)[C@H]1C(=O)OC | – | 0.469 µM (active)
8 | COc1cc([C@@H]2c3cc4c(cc3[C@@H](O[C@@H]3O[C@@H]5CO[C@@H](c6cccs6)O[C@H]5[C@H](O)[C@H]3O)[C@H]3COC(=O)[C@H]23)OCO4)cc(OC)c1O | – | 0.332 µM (active)
9 | C[C@H]1O[C@@H](O[C@H]2[C@@H](O)C[C@H](O[C@H]3[C@@H](O)C[C@H](O[C@H]4CC[C@@]5(C)[C@H](CC[C@@H]6[C@@H]5C[C@@H](O)[C@]5(C)[C@@H](C7=CC(=O)OC7)CC[C@]65O)C4)O[C@@H]3C)O[C@@H]2C)C[C@H](O)[C@@H]1O | – | 0.241 µM (active)
10 | C[C@H]1C[C@H]2[C@@H]3CCC4=CC(=O)C=C[C@]4(C)[C@@]3(F)[C@@H](O)C[C@]2(C)[C@@]1(O)C(=O)CO | inactive | –
11 | CC(C)(O)CC[C@@H](O)[C@](C)(O)[C@H]1CC[C@@]2(O)C3=CC(=O)[C@@H]4C[C@@H](O)[C@@H](O)C[C@]4(C)[C@H]3CC[C@]12C | inactive | –
12 | C=C(C)[C@@H]1CC[C@]2(C(=O)O)CC[C@]3(C)[C@H](CC[C@@H]4[C@@]5(C)CC[C@H](O)C(C)(C)[C@@H]5CC[C@]43C)[C@@H]12 | inactive | –
13 | COc1cc([C@@H]2c3cc4c(cc3[C@H](O)[C@H]3COC(=O)[C@@H]23)OCO4)cc(OC)c1OC | – | 0.0372 µM (active)
14 | COc1ccc(CCC(=O)c2c(O)cc(O[C@@H]3O[C@H](CO)[C@@H](O)[C@H](O)[C@H]3O[C@@H]3O[C@@H](C)[C@H](O)[C@@H](O)[C@H]3O)cc2O)cc1O | inactive | –
15 | CCC[C@@H]1C[C@@H](C(=O)N[C@@H]([C@H]2O[C@H](SC)[C@H](O)[C@@H](O)[C@H]2O)[C@@H](C)O)N(C)C1 | inactive | –
16 | COc1ccc([C@@H]2CC(=O)c3c(O)cc(O[C@@H]4O[C@H](CO[C@@H]5O[C@@H](C)[C@H](O)[C@@H](O)[C@H]5O)[C@@H](O)[C@H](O)[C@H]4O)cc3O2)cc1O | inactive | –
17 | COc1ccc(-c2cc(=O)c3c(O)cc(O[C@@H]4O[C@H](CO[C@@H]5O[C@@H](C)[C@H](O)[C@@H](O)[C@H]5O)[C@@H](O)[C@H](O)[C@H]4O)cc3o2)cc1O | inactive | –
18 | CC1(C)[C@@H](O[C@H]2O[C@H](C(=O)O)[C@@H](O)[C@H](O)[C@H]2O[C@@H]2O[C@H](C(=O)O)[C@@H](O)[C@H](O)[C@H]2O)CC[C@]2(C)[C@H]3C(=O)C=C4[C@@H]5C[C@@](C)(C(=O)O)CC[C@]5(C)CC[C@@]4(C)[C@]3(C)CC[C@@H]12 | inactive | –
19 | C[C@H](CCC(=O)O)[C@H]1CC[C@H]2[C@@H]3[C@H](O)C[C@@H]4C[C@H](O)CC[C@]4(C)[C@H]3CC[C@]12C | inactive | –
